Experimental data from the supplement of paper PMC12494721.
Counter-ions that a name gives are not always drawn. A number with no mark means an inactive call.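 Rule for the calls: for the amine columns active = adjusted P below 0.05 in both replicates with a change the same way and a mean fold change under 0.8 or over 1.25; inactive = the rest.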

These molecules were tested on Klebsiella aerogenes DSM 30053 (assay: fold change of Putrescine concentration vs plate DMSO controls (fold change (ratio)); higher = more amine produced, active = hit call of the paper (significant change in both replicates, either direction)). Conditions: incubation time: 27 h, anaerobic, 37 °C.
In short: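 Each value is the fold change relative to DMSO-only wells on the same plate. Four gut bacterial strains were grown anaerobically in mGAM at 37 °C for 27 h in 80 µL wells, starting at OD 0.1 before a 1:1 dilution, with compounds at 20 µM final (sweeteners 50 µM). Whole cultures were extracted with cold acetonitrile/methanol containing 0.1% formic acid, centrifuged, and amines were quantified by LC–triple-quadrupole MS (dynamic MRM) against external calibration curves with within-batch drift correction. Values are means of 2 biological replicates.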

Row | Compound | fold change of Putrescine concentration
1 | CNC(=C[N+](=O)[O-])NCCSCc1ccc(CN(C)C)o1 [Ranitidine hydrochloride] (20 µM) | 1.01
2 | C/C(O)=C(\C#N)C(=O)Nc1ccc(C(F)(F)F)cc1 [Teriflunomide] (20 µM) | 1.02
3 | Cc1ccsc1/C=C/C1=NCCCN1C [Morantel tartrate] (20 µM) | 1
4 | CCCCOCCOCCOCc1cc2c(cc1CCC)OCO2 (20 µM) | 1
5 | CC(C)C(=O)Nc1ccc([N+](=O)[O-])c(C(F)(F)F)c1 [Flutamide] (20 µM) | 1.01
6 | N=c1nc(N2CCCCC2)cc(N)n1O [Minoxidil] (20 µM) | 0.987
7 | C[C@]12CCC3=C4CCC(=O)C=C4CC[C@H]3[C@@H]1CC[C@@]2(O)CC#N [Dienogest] (20 µM) | 1
8 | CN(Cc1cnc2nc(N)nc(N)c2n1)c1ccc(C(=O)N[C@@H](CCC(=O)O)C(=O)O)cc1 [Amethopterin] (20 µM) | 1
9 | NC(=O)C1CO1 (stereo not given) [Glycidamide] (20 µM) | 1.07
10 | O=C1[C@H]2CCCC[C@H]2C(=O)N1CCCCN1CCN(c2nsc3ccccc23)CC1 [Perospirone hydrochloride] (20 µM) | 1.01
11 | C=C1[C@H](CO)[C@@H](O)C[C@@H]1n1cnc2c(=O)[nH]c(N)nc21 [Entecavir] (20 µM) | 1
12 | O=c1n(CCCN2CCN(c3cccc(Cl)c3)CC2)nc2ccccn12 [Trazodone hydrochloride] (20 µM) | 0.997
13 | CC(=O)Nc1nnc(S(N)(=O)=O)s1 [Acetazolamide] (20 µM) | 1.06
14 | CCOC(=O)C1=C(C)NC(C)=C(C(=O)OC)C1c1cccc([N+](=O)[O-])c1 (stereo not given) [Nitrendipine] (20 µM) | 0.993
15 | CCCSS/C(CCO)=C(/C)N(C=O)Cc1cnc(C)nc1N [Prosultiamine] (20 µM) | 0.98
16 | CC(C)NCC(O)c1ccc(NS(C)(=O)=O)cc1 (stereo not given) [Sotalol hydrochloride] (20 µM) | 1.06
17 | NC(=O)OCC(O)COc1ccc(Cl)cc1 (stereo not given) [Chlorphensin carbamate] (20 µM) | 0.913
18 | C[C@]12CC[C@H]3[C@@H](CCC4=CC(=O)CC[C@@]43C)[C@@H]1CC[C@@H]2C(=O)CO [Deoxycorticosterone] (20 µM) | 0.962
19 | OC(CCCN1CCCCC1)(c1ccccc1)c1ccccc1 [Diphenidol hydrochloride] (20 µM) | 1.02
20 | Cc1cccc(Nc2ccncc2S(=O)(=O)NC(=O)NC(C)C)c1 [Torsemide] (20 µM) | 0.998
21 | CCN(CC)C(=O)Nc1ccc(OCC(O)CNC(C)(C)C)c(C(C)=O)c1 (stereo not given) [Celiprolol hydrochloride] (20 µM) | 1.01
22 | CC(NCCC(c1ccccc1)c1ccccc1)c1ccccc1 (stereo not given) [Fendiline hydrochloride] (20 µM) | 1.03
23 | Oc1c(I)cc(Cl)c2cccnc12 [Clioquinol] (20 µM) | 1.01
24 | CCCCC1=NC2(CCCC2)C(=O)N1Cc1ccc(-c2ccccc2-c2nnn[nH]2)cc1 [Irbesartan] (20 µM) | 1.01
25 | CCc1ccc(C(=O)C(C)CN2CCCCC2)cc1 (stereo not given) [Eperisone Hydrochloride] (20 µM) | 0.98
26 | CCn1cc(C(=O)O)c(=O)c2cc(F)c(N3CCNC(C)C3)c(F)c21 (stereo not given) [Lomefloxacin hydrochloride] (20 µM) | 0.627 (active)
27 | CC(C)OC(=O)C(C)(C)Oc1ccc(C(=O)c2ccc(Cl)cc2)cc1 [Fenofibrate] (20 µM) | 0.984
28 | CN1CCCN=C1/C=C/c1cccc(O)c1 [Oxantel pamoate] (20 µM) | 0.967
29 | CO/N=C(\C(=O)N[C@@H]1C(=O)N2C(C(=O)[O-])=C(C[n+]3cccc4c3CCC4)CS[C@H]12)c1csc(N)n1 [Cefpirome sulfate] (20 µM) | 0.347 (active)
30 | C[C@H]1C[C@H]2[C@@H]3CCC4=CC(=O)C=C[C@]4(C)[C@@]3(F)[C@@H](O)C[C@]2(C)[C@@]1(O)C(=O)CO [Betamethasone] (20 µM) | 1.01
